From PubChem BioAssay (Tox21)
Records with an inconclusive call do not appear. Active and inactive are the calls of the source. Calls come from the whole dose curve.

Legend:
[1] = molecular target: Acetylcholinesterase (Homo sapiens) (UniProt P22303); test: Acetylcholinesterase (AChE) small molecule antagonists: colormetric cell-based qHTS assay (AID 1347395); note: nearly all actives have a fitted effect of over 30% in size
Method in brief: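 Endogenous AChE of human neuroblastoma SH-SY5Y cells was measured with an Ellman-type DTNB/acetylthiocholine mix. Compound pretreatment lasted 30 min at 37 C; substrate reaction ran 90 min at 37 C.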

[2] = molecular target: Acetylcholinesterase (Homo sapiens) (UniProt P22303); test: Acetylcholinesterase (AChE) small molecule antagonists: enzyme-based qHTS assay (AID 1347397); settings: Potency: AChE enzyme activity inhibition; outcome: AChE enzyme activity inhibition; note: nearly all actives have a fitted effect of over 55% in size
Method in brief: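 Tox21 library chemicals are tested in qHTS format against recombinant human AChE. The enzyme, dispensed at 50 mU/mL, sits with compound for 30 min at room temperature. A DTNB–acetylthiocholine cocktail follows, and colour is read after 10 min.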

[3] = molecular target: Acetylcholinesterase (Homo sapiens) (UniProt P22303); test: Acetylcholinesterase (AChE) small molecule antagonists: fluorescence cell-based qHTS assay (AID 1347398); settings: Potency: AChE activity; outcome: AChE activity; note: nearly all actives have a fitted effect of over 50% in size
Method in brief: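 Cellular AChE inhibition: SH-SY5Y cells treated with test chemical for 30 min at 37 C, then acetylthiocholine hydrolysis followed over 40 min at room temperature via thiocholine-reactive Thiolite Green fluorescence (490/520 nm).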

[4] = molecular target: Acetylcholinesterase (Homo sapiens) (UniProt P22303); test: Acetylcholinesterase (AChE) small molecule antagonists: enzyme-based qHTS assay with human liver microsomes (AID 1347399); settings: Potency: qHTS inhibition; outcome: qHTS inhibition; note: nearly all actives have a fitted effect of over 60% in size
Method in brief: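 Recombinant human AChE (50 mU/mL in the enzyme mix) and human liver microsomes (0.25 mg/mL final) were preincubated with compound and NADPH (0.25 mg/mL final) for 30 min at 37 C. Acetylthiocholine/DTNB was then added; thiocholine was read colorimetrically after 10 min at room temperature.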
% is set by controls: 0 for no effect and ±100 for the full control effect; potency is the fitted concentration of half-maximal effect.

Chain of Acetylcholinesterase (Homo sapiens) (P22303 whole entry, looked up): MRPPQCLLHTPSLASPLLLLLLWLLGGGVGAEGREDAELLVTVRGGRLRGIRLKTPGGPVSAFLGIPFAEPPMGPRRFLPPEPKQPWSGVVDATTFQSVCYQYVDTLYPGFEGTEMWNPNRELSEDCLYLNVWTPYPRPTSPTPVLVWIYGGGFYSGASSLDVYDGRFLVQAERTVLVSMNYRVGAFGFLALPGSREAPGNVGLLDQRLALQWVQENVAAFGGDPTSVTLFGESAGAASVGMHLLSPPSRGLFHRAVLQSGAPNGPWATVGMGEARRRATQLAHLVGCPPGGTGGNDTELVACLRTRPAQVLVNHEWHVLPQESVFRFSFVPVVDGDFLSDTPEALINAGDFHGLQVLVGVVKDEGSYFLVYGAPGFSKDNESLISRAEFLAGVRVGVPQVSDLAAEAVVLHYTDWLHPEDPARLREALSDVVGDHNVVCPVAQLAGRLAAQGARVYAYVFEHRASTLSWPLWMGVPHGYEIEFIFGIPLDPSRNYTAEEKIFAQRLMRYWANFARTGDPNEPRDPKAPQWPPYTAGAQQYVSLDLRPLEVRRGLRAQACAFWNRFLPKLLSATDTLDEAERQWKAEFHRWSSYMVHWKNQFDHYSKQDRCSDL

CCCCCCCCCCCCCCCCCCCl
inactive: activity, negative = inhibition [1] -3.15% [at 10.5 µM] | activity change, negative = inhibition [2] -0.128% [at 10.5 µM] | activity change, negative = inhibition [3] 5.41% [at 10.5 µM] | activity change, negative = inhibition [4] 0.243% [at 10.5 µM]

CC1=C(/C=C/C(C)=C/C=C/C(C)=C\C=O)C(C)(C)CCC1
inactive: Potency [1] | Potency [2] | Potency [3] | Potency [4]

CCC(=O)OCCOc1ccccc1
inactive: Potency [1] | Potency [2] | Potency [3] | Potency [4]

Cc1cc(S(=O)(=O)O)ccc1N=Nc1c(O)ccc2ccccc12
inactive: Potency [1] | Potency [2] | Potency [3] | Potency [4]

O=C1C=CC(=O)N1c1cccc(N2C(=O)C=CC2=O)c1
inactive: Potency [1] | Potency [2] | Potency [4]
active: Potency [3] 44.8 µM

CC1OC(=O)C(C)OC1=O (stereo unspecified)
inactive: Potency [1] | Potency [2] | Potency [3] | Potency [4]

O=[N+]([O-])c1ccc2[nH]ncc2c1
inactive: Potency [1] | Potency [2] | Potency [3] | Potency [4]

O=S(O)(O)=S
inactive: activity, negative = inhibition [1] -0.643% [at 10.5 µM] | activity change, negative = inhibition [2] 0.136% [at 10.5 µM] | activity change, negative = inhibition [3] 2.89% [at 10.5 µM] | activity change, negative = inhibition [4] 0.162% [at 10.5 µM]

Clc1nc2ccccc2nc1Cl
inactive: Potency [1] | Potency [2] | Potency [3] | Potency [4]

O=C(O)c1c(Cl)cccc1Cl
inactive: Potency [1] | Potency [2] | Potency [3] | Potency [4]

CC1C2CC(CC2C2CCCC(O)C2)C1(C)C (stereo unspecified)
inactive: Potency [1] | Potency [2] | Potency [3] | Potency [4]

CC(C)SCc1ccco1
inactive: Potency [1] | Potency [2] | Potency [3] | Potency [4]

CC(C)CC(O)CC(C)C
inactive: Potency [1] | Potency [2] | Potency [3] | Potency [4]

CCCCCCCCN(C)CCCCCCCC
inactive: Potency [1] | Potency [2] | Potency [3] | Potency [4]

S=c1[nH][nH]c(=S)s1
inactive: Potency [1] | Potency [2] | Potency [3] | Potency [4]

COc1ccc(S(=O)(=O)N2c3ccc(Cl)cc3[C@@](O)(c3ccccc3Cl)[C@H]2C(=O)N2CCC[C@@H]2C(N)=O)cc1OC
inactive: Potency [1] | Potency [2] | Potency [3] | Potency [4]

CCOCC(C)O (stereo unspecified)
inactive: Potency [1] | Potency [2] | Potency [3] | Potency [4]

CCOC(=O)CC#N
inactive: Potency [1] | Potency [2] | Potency [3] | Potency [4]

Nc1nc(-c2ccccc2)cs1
inactive: Potency [1] | Potency [2] | Potency [3] | Potency [4]

CCCC(=O)C(CC)Sc1ccoc1C (stereo unspecified)
inactive: Potency [1] | Potency [2] | Potency [3] | Potency [4]

O=C(C1CCCCC1)N1CC(=O)N2CCCc3ccccc3C2C1 (stereo unspecified)
inactive: Potency [1] | Potency [2] | Potency [3] | Potency [4]

C=CCn1c(=O)n(CC=C)c(=O)n(CC=C)c1=O
inactive: Potency [1] | Potency [2] | Potency [3] | Potency [4]

O=C(O)CCCCCCCCCCCBr
inactive: Potency [1] | Potency [2] | Potency [3] | Potency [4]

CC(=O)OCC(=O)[C@@]1(O)CC[C@H]2[C@@H]3CCC4=CC(=O)C=C[C@]4(C)[C@@]3(F)[C@@H](O)C[C@@]21C
inactive: Potency [1] | Potency [2] | Potency [3] | Potency [4]

CN1C(C)(C)CCCC1(C)C
inactive: Potency [1] | Potency [2] | Potency [3] | Potency [4]

CCC1(C)NC(=O)NC1=O (stereo unspecified)
inactive: Potency [1] | Potency [2] | Potency [3] | Potency [4]

O=C(C(Cl)Cl)N1CCOC12CCCCC2
inactive: Potency [1] | Potency [2] | Potency [3] | Potency [4]

O=C1CCCN1CCO
inactive: Potency [1] | Potency [2] | Potency [3] | Potency [4]

CCCCCCCCCCCCCCC[C@H](O)[C@@H](N)CO
inactive: Potency [1] | Potency [2] | Potency [3] | Potency [4]

C=CC(C)=CCC=C(C)C
inactive: Potency [1] | Potency [2] | Potency [3] | Potency [4]

CC(=O)CC(N)=O
inactive: Potency [1] | Potency [2] | Potency [3] | Potency [4]

CCCCCc1ccc(Cl)cc1
inactive: Potency [1] | Potency [2] | Potency [3] | Potency [4]

O=C(/C=C/c1ccccc1)OCCc1ccccc1
inactive: Potency [1] | Potency [2] | Potency [3] | Potency [4]

CCN(CC)C(=O)/C(C#N)=C/c1cc(O)c(O)c([N+](=O)[O-])c1
inactive: Potency [1] | Potency [2] | Potency [3] | Potency [4]

C1C2OC2C2C1C1CC2C2OC12 (stereo unspecified)
inactive: Potency [1] | Potency [2] | Potency [3] | Potency [4]

CCCCCCCCCCCCCCC1CO1 (stereo unspecified)
inactive: Potency [1] | Potency [2] | Potency [3] | Potency [4]

CC(=O)Nc1ccc(S(=O)(=O)Nc2cc(C)on2)cc1
inactive: Potency [1] | Potency [2] | Potency [3] | Potency [4]

C=C(C)C(=O)OCCOCCOC(=O)C(=C)C
inactive: Potency [1] | Potency [2] | Potency [3] | Potency [4]

S=P(N1CC1)(N1CC1)N1CC1
active: Potency [1] 66.7 µM | Potency [2] 59.4 µM | Potency [3] 33.4 µM | Potency [4] 74.8 µM
